Screens: PubChem, several laboratories
RAM inhibit = inhibitors of the yeast RAM network | 190,000 tested, 1.8% active | S. cerevisiae dse1pr::URA3 reporter, 5-FOA growth OD615, 2 d; analog-sensitive cbk1-as2 kinase mutant strain | inhibition, % at 50 µM;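 active means inhibition above a set limit, 3 SD over mean compound inhibition, cut at about 8.4% in these data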;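 further: 0% = DMSO-only wells with no growth and 100% = 10 µM 1-NA-PP1 full growth; inhibition rescues growth on 5-FOA so higher OD means more RAM inhibition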
S1P4 antag = antagonists of human S1P4 receptor | O95977 | S1P4-expressing cells, antagonist mode, reporter read-out | inhibition, % at 4.98 µM | 220,000 tested, 0.26% active | AID 1510; in the data active means inhibition above about 29%;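 further: 0% = wells stimulated with agonist and 100% = vehicle wells without agonist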
Target sequence (O95977 whole entry, looked up): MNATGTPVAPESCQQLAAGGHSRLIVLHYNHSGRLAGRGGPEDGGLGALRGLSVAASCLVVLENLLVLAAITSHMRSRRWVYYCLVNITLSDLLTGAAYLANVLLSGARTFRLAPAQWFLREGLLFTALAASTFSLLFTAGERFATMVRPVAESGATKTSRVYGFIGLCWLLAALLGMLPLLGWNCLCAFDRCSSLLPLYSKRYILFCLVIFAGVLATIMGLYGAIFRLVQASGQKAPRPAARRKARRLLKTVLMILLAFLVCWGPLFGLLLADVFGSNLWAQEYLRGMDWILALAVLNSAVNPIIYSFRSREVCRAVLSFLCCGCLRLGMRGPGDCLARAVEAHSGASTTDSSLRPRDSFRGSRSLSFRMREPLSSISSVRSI
S1P3 antag = blocks the human S1P3 receptor. Q99500. CHO S1P3 NFAT-BLA reporter, FRET fluorescence, antagonist mode. inhibition, % at 4.98 µM. 170,000 tested, 0.27% active;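 active means inhibition above the plate cutoff, the mean inhibition of test wells on that plate plus 3 SD, cut at about 28% in these data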;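 further: cells challenged with S1P at its EC80 of 0.8 µM; blue over green emission ratio from cleaved BLA substrate after 4 h stimulation; 0% = S1P-stimulated wells and 100% = unstimulated DMSO-only wells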
Cl transport mod = modulators of human KCC2 chloride dependent transport; 190,000 tested, 2.2% active; Q9H2X9; B-score of Tl+ flux slope (higher = more flux/activation; lower = inhibition) at 10 µM; KCC2 cells, thallium flux FluoZin-2 fluorescence; AID 1456;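 active means thallium flux slope and its plate-corrected score both differing from the plate sample mean at a set confidence after two filtering rounds, in either direction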;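 further: slope of fluorescence scaled to starting intensity during 10 to 20 s after thallium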
S1P4 ag = human S1P4 receptor agonism; O95977; S1P4-expressing cell line, agonist reporter assay; activation, % at 4.98 µM; 220,000 tested, 0.35% active; AID 1509; in the data active means activation above about 11%;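 further: 0% = DMSO vehicle and 100% = reference agonist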
ROMK mod = human ROMK K+ channel modulation, primary screen; Tet-inducible ROMK, thallium flux fluorescence; actives lie on both sides; B-score at 10 µM; 130,000 tested, 2% active; AID 1918;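 active means signal ratio slope over the read window, or its plate-corrected B-score, at least 3 SD from the plate mean, either direction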;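 further: B-score of the F/F0 ratio slope over 7 to 12 s after thallium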
KCC2 sec1 = confirmation of human KCC2 transport modulators; shares compounds with Cl transport mod; HEK293-KCC2, thallium flux, FluoZin2 fluorescence; active compounds read high; normalised thallium flux (F/F0 slope) at 10 µM; 3,700 tested, 15% active;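 active means thallium flux slope above the same plate's solvent-only control mean plus 3 SD; inconclusive means the two replicate wells disagree; inactive means no significant difference from solvent-only control wells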
KCC2 bumet counter = thallium flux despite bumetanide block in KCC2 cells, secondary assay 3; shares compounds with Cl transport mod; AID 1714; 3,700 tested, 49% active; HEK293-KCC2 + bumetanide/ouabain, thallium flux FluoZin2; active compounds read high; normalized thallium flux at 10 µM;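 active means thallium entry rate above the same plate's blocked-transporter control wells by more than 3 SD; inconclusive means the two repeat wells disagree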;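 further: raw slope of fluorescence over initial fluorescence between 10 and 20 s after thallium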
KCC2 sec2 = KCC2 (human) modulation, second secondary assay | shares compounds with Cl transport mod | HEK293-KCC2, thallium flux FluoZin2 fluorescence; actives lie on both sides; F/F0 rise rate, 10–20 s post-thallium | normalized thallium flux at 10 µM | 3,700 tested, 23% active;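 active means thallium flux slope more than 3 SD above or below the plate's solvent-only control mean, mostly below; inconclusive means the two repeat wells disagreed; inactive means no significant shift from solvent-only controls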;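 further: raw slope with 0.1% DMSO as baseline and bumetanide as block control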
HEK293 Tl flux = counter-screen for KCC2 modulators: effect in parental HEK293 cells; thallium flux FluoZin2, ouabain; baseline-ratio fluorescence slope, 10–20 s after thallium; thallium flux rate (normalised fluorescence) at 10 µM; 3,700 tested, 46% active; shares compounds with Cl transport mod;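 active means thallium flux rate significantly above the same plate's solvent-only control wells, beyond their mean plus 3 SD; inconclusive means the two replicate wells gave conflicting results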
KCC2 retest ouab = confirmation of human KCC2 modulators with ouabain | 3,700 tested, 48% active | raw Tl+ flux slope (below DMSO = inhibition, above = activation) at 10 µM | HEK293-KCC2, thallium flux FluoZin2 fluorescence; bidirectional: low = inhibitor, high = activator | shares compounds with Cl transport mod | AID 1717;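 active means thallium flux slope beyond 3 SD from same-plate DMSO control mean in most replicates, usually higher, sometimes lower; inconclusive means repeat tests gave conflicting results; inactive means no significant difference from controls in most replicates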;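 further: slope of initial-normalized fluorescence between seconds 10 and 20 after thallium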
HEK293 Tl flux2 = counter-screen for KCC2 modulators: effect in parental HEK293 cells. shares compounds with Cl transport mod. thallium flux FluoZin-2 fluorescence slope. thallium flux slope at 10 µM. 3,700 tested, 33% active;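 active means thallium flux slope above the same plate's solvent-control mean plus 3 SD in both duplicate wells; inconclusive means duplicate wells that disagreed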;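 further: run without ouabain in cells lacking the KCC2 cotransporter; slope of fluorescence scaled to its starting value between 10 and 20 s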
S1P4 ag conf = human S1P4 agonism, confirmation | shares compounds with S1P4 ag | S1P4 agonist cell-based reporter assay | 740 tested, 7% active | activation, % at 4.98 µM; in the data active means activation above about 12%;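 further: 0% = vehicle and 100% = full reference agonist response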
S1P1 agonist = counter-screen for S1P4 agonists: agonists of human S1P1; S1P1 agonist cell-based assay, activation; 740 tested, 4% active; activation, % at 4.98 µM; shares compounds with S1P4 ag; AID 1563; in the data active means activation above about 21%;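 further: 0% = vehicle wells and 100% = reference agonist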
Target sequence (P21453 whole entry, looked up): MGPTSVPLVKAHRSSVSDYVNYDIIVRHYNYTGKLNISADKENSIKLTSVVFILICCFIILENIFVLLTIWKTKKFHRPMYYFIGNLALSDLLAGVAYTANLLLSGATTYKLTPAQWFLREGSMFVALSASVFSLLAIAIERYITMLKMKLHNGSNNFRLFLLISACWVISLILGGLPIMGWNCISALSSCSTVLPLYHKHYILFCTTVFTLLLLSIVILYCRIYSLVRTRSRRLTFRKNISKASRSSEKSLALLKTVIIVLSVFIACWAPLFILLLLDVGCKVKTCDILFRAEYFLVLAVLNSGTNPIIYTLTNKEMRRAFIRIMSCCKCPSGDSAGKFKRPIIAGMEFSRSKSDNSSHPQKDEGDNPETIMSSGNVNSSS
S1P4 antag cf = confirmation of human S1P4 receptor antagonists | shares compounds with S1P4 antag | S1P4-expressing cell line, antagonist mode, reporter read-out | inhibition, % at 4.98 µM | 520 tested, 71% active; in the data active means inhibition above about 30%
S1P1 antag = human S1P1 antagonism as S1P4 antagonist counter-screen; shares compounds with S1P4 antag; cell-based S1P1 antagonist counterscreen, inhibition; inhibition, % at 4.98 µM; 520 tested, 37% active; AID 1564; in the data active means inhibition above about 40%;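 further: receptor stimulated with S1P near its EC80; 0% = agonist stimulated wells and 100% = vehicle only wells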
Active calls of the source: *. A selection: hits, their analogues and other compounds. The true share with any hit is near 5.1%.

CC(=O)c1cnc2sccn2c1=O was read as RAM inhibit 3.7, S1P4 antag -6.4, S1P3 antag -24.2, Cl transport mod 0.792, S1P4 ag 16.1*, ROMK mod -0.453, S1P4 ag conf -2.8 and S1P1 agonist -4.3.
`CCN(CC)c1nc2ccccc2nc1C(C#N)C(=O)NCCCOC` (stereo not given) gave RAM inhibit 1.2, S1P4 antag 0.4, S1P3 antag 11.3, Cl transport mod 0.58 and S1P4 ag -1.4.
CCN(CC(=O)NC(C)C)C(=O)c1ccc(Cl)cc1 was read as RAM inhibit 0.9, S1P4 antag 0.3, S1P3 antag -6.2, Cl transport mod 0.427, S1P4 ag 18.2*, S1P4 ag conf -2.8 and S1P1 agonist -3.8.
`Cc1onc(-c2ccccc2)c1C(=O)NCCN1CCOCC1` gave RAM inhibit 1.0, S1P4 antag 5.7, S1P3 antag 8.2, Cl transport mod 1.62, S1P4 ag 16.8*, S1P4 ag conf -1.1 and S1P1 agonist -3.5.
For COc1ccc2[nH]c3c(=O)n4c(nc3c2c1)SCCC4 the results were RAM inhibit 6.1, S1P4 antag 3.7, S1P3 antag -23.3, Cl transport mod -1.33, S1P4 ag 35.7*, ROMK mod -1.22, S1P4 ag conf -1.7 and S1P1 agonist -3.6.
CC(=O)c1c(C)nc(-c2ccc(Cl)cc2)nc1N=CN(C)C was read as RAM inhibit -0.7, S1P4 antag -6.5, S1P3 antag 21.0, S1P4 ag 1.4, ROMK mod -1.23, KCC2 sec1 0.00535, KCC2 bumet counter 0.00427, KCC2 sec2 0.0326, HEK293 Tl flux 0.00795, KCC2 retest ouab 0.0192 and HEK293 Tl flux2 0.0111.
For CC(C)C[C@@H]1NC(=O)[C@H](C(C)C)NC(=O)c2cc([N+](=O)[O-])cc(I)c2OCC[C@@H](C(N)=O)NC1=O the results were RAM inhibit 2.4, S1P4 antag 12.1, S1P3 antag -19.8, Cl transport mod -0.41, S1P4 ag 0.7 and ROMK mod 0.121.
Screening COCCNC(=S)N1CCc2cc(OC)c(OC)cc2C1COc1cc(C)cc(C)c1 (stereo not given) returned RAM inhibit 3.7, S1P4 antag -0.1, S1P3 antag -14.4, Cl transport mod -0.248, S1P4 ag 17.8*, S1P4 ag conf -2.2 and S1P1 agonist 0.8.
For CC1CCCN(C(=O)CN2CCC(c3nc4ccc(Cl)cc4[nH]3)CC2)C1 (stereo not given) the results were S1P4 antag -7.7, S1P3 antag -10.5, Cl transport mod -0.18 and S1P4 ag 0.0.
For COc1ccc(CC(=O)Nc2nnc(C(C)(C)C)s2)cc1OC the results were RAM inhibit 1.6, S1P4 antag -15.9, S1P3 antag -8.5, Cl transport mod 0.0717, S1P4 ag 31.8*, ROMK mod -0.416, S1P4 ag conf -0.9 and S1P1 agonist -10.9.
`O=C(Nn1c(=S)[nH]c2ccccc2c1=O)c1ccncc1` gave RAM inhibit 0.7, S1P4 antag 1.6, S1P3 antag -47.0, S1P4 ag 1.2 and ROMK mod -0.127.
Cc1cc(N2C(=O)NC(=O)CC2C)c(C)cc1C(C)C (stereo not given) was read as RAM inhibit 0.3, S1P4 antag -2.0, S1P3 antag -6.4, Cl transport mod 0.0161, S1P4 ag 2.4 and ROMK mod -0.592.
`CCOC(=O)N1CCN(Cc2nc(-c3ccc(Cl)cc3)no2)CC1` gave RAM inhibit 0.1, S1P4 antag -3.6, Cl transport mod 0.133, S1P4 ag 36.8*, S1P4 ag conf -1.7 and S1P1 agonist -3.4.
`CCCCCCCCNc1nc(Cl)nc(NCCN2CCOCC2)n1` gave RAM inhibit 1.5, S1P4 antag -15.7, S1P3 antag -7.5, Cl transport mod 0.856, S1P4 ag 17.2*, ROMK mod 0.144, S1P4 ag conf -1.8 and S1P1 agonist 2.2.
O=C(Nc1ccc(Cl)cc1)OCc1cc(-c2ccccc2Cl)on1 was read as RAM inhibit 7.2, S1P4 antag 0.7, Cl transport mod -0.337, S1P4 ag -0.1 and ROMK mod -0.00674.
`CC1Cc2ccccc2N1C(=O)CSc1nc(-c2ccco2)cc(C(F)(F)F)n1` (stereo not given) gave RAM inhibit 4.6, S1P4 antag -26.8, S1P3 antag 2.6, S1P4 ag 2.9, ROMK mod 0.115, KCC2 sec1 0.00835, KCC2 bumet counter 0.0053, KCC2 sec2 0.033, HEK293 Tl flux 0.00772, KCC2 retest ouab 0.0188 and HEK293 Tl flux2 0.0118.
For Oc1c(C(c2ccccc2Cl)N2CCCC2)ccc2cccnc12 (stereo not given) the results were RAM inhibit 0.1, S1P4 antag 29.6*, S1P3 antag -8.6, Cl transport mod 2.86*, S1P4 ag -0.5, KCC2 sec1 0.0169, KCC2 bumet counter 0.00849*, KCC2 sec2 0.0301, HEK293 Tl flux 0.00998*, KCC2 retest ouab 0.0179, HEK293 Tl flux2 0.013*, S1P4 antag cf 112.2* and S1P1 antag 92.0*.
Screening Cc1ccc(S(=O)(=O)Nc2cccc3cccnc23)cc1 returned RAM inhibit 2.5, S1P4 antag 41.6*, Cl transport mod 13.4*, S1P4 ag 4.1, ROMK mod 0.0323, KCC2 sec1 inconclusive, KCC2 bumet counter 0.0661*, KCC2 sec2 0.0323, HEK293 Tl flux 0.02*, KCC2 retest ouab 0.0348*, HEK293 Tl flux2 inconclusive, S1P4 antag cf 109.9* and S1P1 antag 98.0*.
